Screening results as filed in PubChem BioAssay.
L3MBTL1 block – inhibitors of human L3MBTL1; Q9Y468; AlphaScreen L3MBTL1–H3K9me1 peptide binding; Potency, µM (series often up to 57.1 µM), usual class: inhibitors; actives 0.66% (n = 230,000); further: nearly all actives have a fitted effect of over 60% in size
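Displacement of a biotinylated histone H3(1-15) peptide monomethylated at Lys9 (75 nM) from L3MBTL1 (50 nM) was measured by AlphaScreen after a 30 min room-temperature compound incubation; cefsulodin titration served as intraplate control.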
BAZ2B inh – inhibitors of human BAZ2B bromodomain. AlphaScreen BAZ2B-H3K14Ac peptide displacement. Potency, µM (highest dose often 114 µM), most hits filed as inhibitors. actives 4.4% (n = 360,000). AID 504333; further: nearly all actives have a fitted effect of over 60% in size
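Multi-concentration screen (max 110 uM) measuring displacement of acetylated histone H3 peptide from BAZ2B by AlphaScreen, using 50 nM protein, 50 nM peptide and 10 ug/mL streptavidin donor plus Ni-chelate acceptor beads.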
HP1b chromo inh – blocks HP1-beta chromodomain binding to methylated histone tails. Potency, µM (series often up to 114 µM), hits mostly inhibitors. AlphaScreen HP1-beta / biotin-H3K9me3 peptide binding. actives 0.56% (n = 390,000); further: nearly all actives have a fitted effect of over 70% in size
Target sequence (P83916 whole entry, looked up): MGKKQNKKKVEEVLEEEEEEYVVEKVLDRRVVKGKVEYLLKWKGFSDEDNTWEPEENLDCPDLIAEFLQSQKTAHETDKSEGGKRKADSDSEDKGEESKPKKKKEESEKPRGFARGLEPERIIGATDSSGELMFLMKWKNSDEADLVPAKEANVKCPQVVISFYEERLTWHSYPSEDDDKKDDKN
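HP1-beta protein (50 nM final) preincubated 30 min at room temperature with biotinylated H3(1-18)K9me3 peptide (50 nM) in PBS pH 7.4, 0.01% Tween-20, then compound added for 30 min. AlphaScreen streptavidin donor/nickel chelate acceptor beads (10 ug/mL final), 30 min dark, luminescence read.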
G9a inh – blocks human histone lysine methyltransferase G9a. Q96KQ7. G9a H3K9 monomethylation, AlphaScreen, 2 h. Potency, µM (titrated, usually from 102 µM), most hits filed as inhibitors. actives 8.8% (n = 350,000). AID 504332; further: nearly all actives have a fitted effect of over 75% in size
Target sequence (Q96KQ7 913-1193 limits assumed): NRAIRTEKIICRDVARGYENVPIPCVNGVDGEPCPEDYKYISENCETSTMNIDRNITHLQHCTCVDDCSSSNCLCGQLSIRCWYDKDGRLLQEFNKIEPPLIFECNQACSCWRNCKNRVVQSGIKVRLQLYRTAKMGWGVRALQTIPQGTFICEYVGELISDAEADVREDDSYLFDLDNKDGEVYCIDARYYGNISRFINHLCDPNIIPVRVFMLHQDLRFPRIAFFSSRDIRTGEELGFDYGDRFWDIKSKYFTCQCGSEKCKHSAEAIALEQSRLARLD
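Readings reflect AlphaScreen signal from monomethyl-H3K9 antibody detection. HMT at 20 nM; substrate b-H3K9 500 nM; cofactor SAM 20 uM; 2 h RT reaction; compounds tested as titrations in qHTS with 15 min preincubation.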
Sfp PPTase inh – blocks B. subtilis Sfp PPTase activity; Q9F4F7; Biochemical Sfp PPTase activity, qHTS; Potency, µM, most hits filed as inhibitors; actives 3.5% (n = 310,000); AID 1490;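 further: the enzyme is Sfp with the accession as filed and its product quenches rhodamine fluorescence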
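Sfp 15 nM + cpd, 15 min RT; start w/ rhodamine-CoA 5 uM, BHQ-2-YbbR 12.5 uM (final); 50 mM Hepes pH 7.6, 10 mM MgCl2, 0.01% NP-40, 0.01% BSA; read 525/598 nm at 0 and 30 min.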
JMJD2A Tudor – blocks the human JMJD2A Tudor domain; O75164; AlphaScreen JMJD2A-Tudor / H3K4me3 peptide binding; Potency, µM (doses to about 114 µM), most hits filed as inhibitors; actives 4.4% (n = 390,000); AID 504339; further: nearly all actives have a fitted effect of over 50% in size
Numbers stand for hits; - = inactive; ? = inconclusive; . = not tested or not shown; [ ] = dose if it differs, or a comment. Rows were chosen to be rich in hits. Some 12% of all compounds tested hit in one or more screens of this group. The call rests on the fitted dose curve; in most records, active means well fitted curve in the direction sought with a large enough effect; inconclusive means small, poorly fitted or top-dose-only effect, or another doubt; inactive means no such curve, though single readings can be large; an effect the other way counts as inactive or inconclusive.

SMILES	L3MBTL1 block	BAZ2B inh	HP1b chromo inh	G9a inh	Sfp PPTase inh	JMJD2A Tudor
c1ccc(-c2cc(-c3ccccc3)ncn2)cc1	.	.	-	.	.	-
COc1cc2c(cc1OC)C(Cc1ccccc1[N+](=O)[O-])=NCC2	.	.	-	.	.	-
Cc1noc(C)c1-c1cncnc1-n1ccnc1	.	.	.	-[0.501 µM]	-	.
CCN(CCCNC(=O)CN1N=C(c2ccccc2)CCC1=O)c1ccccc1	.	-	-	11.2µM	.	?
CC(C)(C)c1ccc2c(S(=O)(=O)O)c(C(C)(C)C)ccc2c1	.	.	.	-[12.7 µM]	-	.
CCC(=O)Nc1ccc(C(=O)CSc2nc3ccc(C)cc3[nH]2)cc1	-	-	-	28.2µM	-	-
COc1ccc2[nH]c3c(c2c1)CCN1C(=O)N([C@@H](C)C(=O)NCCc2ccc(F)cc2)C(=O)[C@]31C	-	?	-	50.1µM	-	?
COc1ccc(Nc2nc(-c3ccncc3)nc3ccccc23)cc1	.	-	-	-	-	-
CC[C@H](C)[C@H](NC(=O)[C@H](Cc1ccc(O)cc1)NC(=O)[C@@H](NC(=O)[C@H](CCCN=C(N)N)NC(=O)[C@@H](N)CC(=O)O)C(C)C)C(=O)N[C@@H](Cc1cnc[nH]1)C(=O)N1CCC[C@H]1C(=O)O	.	.	.	.	-	.
Nc1ncnc(Sc2ccccc2)c1[N+](=O)[O-]	-	-	-	-	-	-
COc1ccc(C(=O)N=c2sc3cc(Cl)ccc3n2C)cc1	.	-	-	-	.	-
CCc1cc(SC#N)cc(C)c1NC(=O)CCl	-	-	-	40µM	-	-
CCOC(=O)C1C(=O)C(C(C)=O)C(=O)CC1CC(C)SCC (stereo not given)	.	-	-	?	-	89.1µM
CCOC(=O)CNC1CC(=O)N(c2ccc(Br)cc2)C1=O (stereo not given)	.	-	-	10µM	-	-
COc1ccc(-c2ccc(-c3cc(=O)oc4cc(OC)c(OC)c(OC)c34)cc2)cc1OC	-	.	-	-	-	-
CCN(CC(=O)Nc1ccc(C(C)=O)cc1)CC(=O)Nc1ccc2c(c1)OCCO2	-	.	?	.	.	0.32µM
N=C1/C(=C\c2coc3ccc(O)cc3c2=O)C(=O)N=C2SC=CN12	?	?	-	.	?	-
N#C/C(=N\Nc1ccc([N+](=O)[O-])cc1)C(=N)N1CCOCC1	-	-	-	.	-	-
O=[N+]([O-])c1cccc(S(=O)(=O)N/N=C\c2ccc3c(c2)OCO3)c1	.	-	-	-	-	-
Cc1ccc(S(=O)(=O)/N=C2\C=C(Nc3cccc(C(=O)O)c3)C(=O)c3ccccc32)c(C)c1	.	8.9µM	?	2.8µM	-	28µM
O=C(Nc1nc2c(s1)CCCC2)c1cc(-c2ccncc2)nc2ccccc12	-	-	-	?	-	-
COc1cc(C(=O)N2CCNCC2)cc(OC)c1OC	-	-	-	.	-	-
CC(=O)c1ccc(NC(=O)COc2ccccc2-c2nc(C(C)C)no2)cc1	.	-	-	-	.	-
O=C(N/N=C/c1ccc(-c2cccc(C(F)(F)F)c2)o1)c1cccc(F)c1	?	-	-	-	-	-
CSc1nnc2c(n1)c(C)nn2-c1cccc(C)c1	?	28µM	-	10µM	-	?
SMILES	L3MBTL1 block	BAZ2B inh	HP1b chromo inh	G9a inh	Sfp PPTase inh	JMJD2A Tudor
CCOc1cccc(N2C(=O)CC(NCc3ccc(S(N)(=O)=O)cc3)C2=O)c1 (stereo not given)	-	-	-	50µM	-	-
CC(C)(C)OC(=O)N/N=C/c1cccc([N+](=O)[O-])c1	.	.	-	50µM	-	-
CC(=O)Nc1ccc(S(=O)(=O)Nc2nc3ccccc3nc2Nc2ccc(S(N)(=O)=O)cc2)cc1	-	-	-	44.7µM	-	-
CC1CC1C(=O)OCC(=O)Nc1ccc(Cl)cn1 (stereo not given)	-	.	-	.	.	-
COCC(=O)N1CCC2(CCCN(C(c3ccccc3)c3ccccc3)C2)CC1	.	.	.	-[12.7 µM]	-	.
CCCCc1nc2ccc(S(=O)(=O)O)cc2[nH]1	-	-	-	?	-	-
O=C(C[n+]1ccc(C(=O)N/N=C/c2ccc(OCc3ccccc3)cc2)cc1)c1ccccc1	.	-	-	?	?	-
Fc1ccccc1CNCCC(Cc1ccccc1)c1ccc2c(c1)OCO2 (stereo not given)	-	-	-	?	-	-
Cc1ccccc1-c1nc(CN2CCN(C(=O)c3ccco3)CC2)c(C)o1	.	-	-	50µM	-	-
S=c1[nH]nc(-c2cccnc2)n1-c1ccc2c(c1)OCCO2	-	-	-	31.6µM	?	25.1µM
CCn1c2ccccc2c2cc(NC(=O)c3ccc(=O)oc3)ccc21	-	?	-	45µM	-	-
CCN(CC)c1ccc(/C=C2\C(=O)c3ccc(C(=O)O)cc3C2=O)cc1	?	14µM	40µM	11µM	-	45µM
CC(C)(C)n1nnnc1C(c1cccs1)N1CCN(c2ccccc2)CC1 (stereo not given)	-	-	-	-	-	-
O=c1ccc(-c2ccc(S(=O)(=O)Nc3cccc([N+](=O)[O-])c3)s2)n[nH]1	.	-	-	71µM	-	-
Cc1ccc(NC(=O)c2cccc(C(F)(F)F)c2)cc1NC(=O)c1[nH]cnc1C(N)=O	-	56µM	-	-[0.501 µM]	.	?
CC(=O)Nc1ccc(NC(=O)CCC(=O)Oc2ccc(C)cc2)cc1	.	-	-	-	-	-
O=C(Nc1ccc(N2CCOCC2)c(C(=O)O)c1)c1ccc(Br)cc1	.	?	-	-	.	71µM
COc1cc(C(=O)N(Cc2ccccn2)CC2CCCO2)cc(OC)c1OC (stereo not given)	.	56µM	-	-[12.7 µM]	-	18µM
O=S(=O)(NNC(=S)Nc1ccc(S(=O)(=O)Nc2ncccn2)cc1)c1ccc(Br)cc1	.	-	-	-	-	-
COc1ccc(NC(=O)C(C)Sc2ccccc2)cc1 (stereo not given)	.	-	-	45µM	-	-
CC(=O)N1CCN(C(=O)c2oc3ccccc3c2C)CC1	.	-	-	-	-	-
Cc1[nH]c2ccccc2c1C1C(c2ccccc2)=NN=C(C(C)C)N1O (stereo not given)	-[11.4 µM]	-	-	6.3µM	-	-
Cc1ccc(S(=O)(=O)N2CCN(C(=O)COc3ccc(-c4nnco4)cc3)CC2)cc1	-	-	-	-	-	-
O=C(CCc1nc2ccccc2s1)Nc1cccnc1	-	?	-	40µM	-	-
O=C(c1ccc2c(c1)[nH]c(=S)n1c3ccccc3nc21)N1CCN(c2cccc(Cl)c2)CC1	-	-	-	?	-	-
COc1ccc(C2/C(=C(/O)c3ccc4c(c3)CC(C)O4)C(=O)C(=O)N2CCCN2CCOCC2)cc1 (stereo not given)	.	-	-	45µM	-	?
C=CCn1c(=S)[nH]c2scc(-c3ccc(C)o3)c2c1=O	-	-	-	50µM	28µM	?
